Experiment [1] can be described thus: binders of probe aFSTL3 on microarray, primary screen, stem cell growth factor project, biochemical, small-molecule microarray, fluorescence 635/667 (AID 1064).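 Further: measures binding of the biotinylated anti-FSTL3 antibody to printed compounds.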 The settings on record: higher = more signal.
The nature of experiment [2]: binders from COS7 lysate, DM2A8 probe, primary screen, torsin A project, cell lysate, small-molecule microarray, fluorescence 635/667 (AID 1065). The conditions noted are these: higher = more signal, COS7 lysate expressing mutant human TOR1A.
Experiment [3] is described as follows: binders of probe aFGF2 on microarray, primary screen, stem cell growth factor project, biochemical, small-molecule microarray, fluorescence 635/667 (AID 1067).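 Further: measures binding of biotinylated aFGF2 protein to printed compounds on slides; z-score merges feature fluorescence and signal-to-noise across triplicate slides.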 The settings on record: higher = more signal.
A short description of experiment [4]: binders of probe aFGF10 on microarray, primary screen, stem cell growth factor project, biochemical, small-molecule microarray, fluorescence 635/667 (AID 1071).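 Further: score merges 667 nm spot intensity and signal to noise from triplicate slides.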 The conditions noted are these: higher = more signal.
For experiment [5], the target named is Neurogenic locus notch homolog protein 2 (Homo sapiens) (UniProt Q04721). Nature of the experiment: Notch2 binders on small-molecule microarrays, primary screen, biochemical, small-molecule microarray, 635 nm fluorescence, stem cell growth factors (AID 1073). The settings on record: Notch2 binding, higher = more signal.
Chain of Neurogenic locus notch homolog protein 2 (Homo sapiens) (Q04721 whole entry, looked up, canonical isoform): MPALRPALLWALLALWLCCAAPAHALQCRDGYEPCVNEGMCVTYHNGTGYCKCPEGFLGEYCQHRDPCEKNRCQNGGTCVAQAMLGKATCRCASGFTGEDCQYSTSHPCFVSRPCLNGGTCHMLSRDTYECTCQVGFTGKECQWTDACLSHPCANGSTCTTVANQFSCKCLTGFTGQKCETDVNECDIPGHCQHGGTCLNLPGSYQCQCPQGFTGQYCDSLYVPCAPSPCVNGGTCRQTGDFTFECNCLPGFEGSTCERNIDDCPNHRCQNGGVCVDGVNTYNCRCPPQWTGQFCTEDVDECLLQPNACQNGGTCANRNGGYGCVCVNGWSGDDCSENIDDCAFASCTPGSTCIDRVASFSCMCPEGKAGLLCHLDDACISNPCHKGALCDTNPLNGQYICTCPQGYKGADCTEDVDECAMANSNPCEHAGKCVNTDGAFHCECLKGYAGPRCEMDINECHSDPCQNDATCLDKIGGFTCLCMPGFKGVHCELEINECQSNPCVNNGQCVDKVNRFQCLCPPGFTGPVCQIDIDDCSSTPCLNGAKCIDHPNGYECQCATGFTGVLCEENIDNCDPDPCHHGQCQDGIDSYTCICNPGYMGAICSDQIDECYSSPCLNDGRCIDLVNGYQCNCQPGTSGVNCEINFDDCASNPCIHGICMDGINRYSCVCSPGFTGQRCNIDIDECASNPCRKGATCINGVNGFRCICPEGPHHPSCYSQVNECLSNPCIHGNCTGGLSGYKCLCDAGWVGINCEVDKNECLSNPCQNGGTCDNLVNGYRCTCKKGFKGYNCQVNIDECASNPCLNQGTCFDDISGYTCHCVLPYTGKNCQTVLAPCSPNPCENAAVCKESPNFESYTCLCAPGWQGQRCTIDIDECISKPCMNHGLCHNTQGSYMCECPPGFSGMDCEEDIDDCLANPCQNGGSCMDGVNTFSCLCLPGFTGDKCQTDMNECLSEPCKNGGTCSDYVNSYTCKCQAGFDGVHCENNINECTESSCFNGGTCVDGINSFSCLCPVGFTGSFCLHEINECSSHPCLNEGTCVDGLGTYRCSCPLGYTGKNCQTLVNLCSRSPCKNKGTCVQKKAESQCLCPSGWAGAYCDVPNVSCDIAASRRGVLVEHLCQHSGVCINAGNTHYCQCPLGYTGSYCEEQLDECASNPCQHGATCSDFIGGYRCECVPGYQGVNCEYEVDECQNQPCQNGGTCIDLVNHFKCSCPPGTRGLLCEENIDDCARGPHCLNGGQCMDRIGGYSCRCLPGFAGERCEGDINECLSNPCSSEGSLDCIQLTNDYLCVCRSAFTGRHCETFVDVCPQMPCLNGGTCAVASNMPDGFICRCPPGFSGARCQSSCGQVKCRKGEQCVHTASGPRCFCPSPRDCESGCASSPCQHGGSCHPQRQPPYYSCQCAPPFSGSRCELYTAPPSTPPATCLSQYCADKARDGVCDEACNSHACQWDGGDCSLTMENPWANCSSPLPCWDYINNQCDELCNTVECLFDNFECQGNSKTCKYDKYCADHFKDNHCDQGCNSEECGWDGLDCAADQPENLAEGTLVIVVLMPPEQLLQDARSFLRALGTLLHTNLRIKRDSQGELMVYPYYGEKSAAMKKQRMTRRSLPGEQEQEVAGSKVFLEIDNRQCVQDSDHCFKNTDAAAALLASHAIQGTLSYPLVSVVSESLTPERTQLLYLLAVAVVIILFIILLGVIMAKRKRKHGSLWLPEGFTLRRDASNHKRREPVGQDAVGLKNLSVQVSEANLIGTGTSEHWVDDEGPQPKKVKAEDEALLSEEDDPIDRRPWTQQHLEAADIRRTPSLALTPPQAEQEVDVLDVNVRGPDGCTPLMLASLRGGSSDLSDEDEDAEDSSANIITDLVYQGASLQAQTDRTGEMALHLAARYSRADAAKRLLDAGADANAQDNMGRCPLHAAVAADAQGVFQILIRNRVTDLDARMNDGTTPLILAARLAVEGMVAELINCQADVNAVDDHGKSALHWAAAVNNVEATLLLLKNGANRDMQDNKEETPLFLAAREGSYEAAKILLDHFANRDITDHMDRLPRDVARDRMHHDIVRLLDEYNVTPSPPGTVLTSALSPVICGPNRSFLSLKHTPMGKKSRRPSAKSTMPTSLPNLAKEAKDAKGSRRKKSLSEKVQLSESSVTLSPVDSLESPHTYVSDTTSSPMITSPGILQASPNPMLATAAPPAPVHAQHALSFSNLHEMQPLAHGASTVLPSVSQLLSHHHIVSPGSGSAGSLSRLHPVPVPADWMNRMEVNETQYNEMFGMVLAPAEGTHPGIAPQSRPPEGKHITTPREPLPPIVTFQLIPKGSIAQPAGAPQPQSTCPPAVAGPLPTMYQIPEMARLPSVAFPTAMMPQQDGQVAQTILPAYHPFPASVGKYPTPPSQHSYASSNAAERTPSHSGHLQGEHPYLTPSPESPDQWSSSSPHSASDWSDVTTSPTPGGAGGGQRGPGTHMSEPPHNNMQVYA
For experiment [6], the target named is Pro-neuregulin-1, membrane-bound isoform (Homo sapiens) (UniProt Q02297). Nature of the experiment: NRG1 binders on small-molecule microarrays, primary screen, psychiatric disease protein project, biochemical, small-molecule microarray, fluorescence 635/667 (AID 1075).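 Further: score combines 667 nm spot fluorescence with signal to noise.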 The settings on record: NRG1 binding, 635 nm fluorescence, higher = more signal.
Chain of Pro-neuregulin-1, membrane-bound isoform (Homo sapiens) (Q02297 whole entry, looked up, the tested form may be a part, canonical isoform): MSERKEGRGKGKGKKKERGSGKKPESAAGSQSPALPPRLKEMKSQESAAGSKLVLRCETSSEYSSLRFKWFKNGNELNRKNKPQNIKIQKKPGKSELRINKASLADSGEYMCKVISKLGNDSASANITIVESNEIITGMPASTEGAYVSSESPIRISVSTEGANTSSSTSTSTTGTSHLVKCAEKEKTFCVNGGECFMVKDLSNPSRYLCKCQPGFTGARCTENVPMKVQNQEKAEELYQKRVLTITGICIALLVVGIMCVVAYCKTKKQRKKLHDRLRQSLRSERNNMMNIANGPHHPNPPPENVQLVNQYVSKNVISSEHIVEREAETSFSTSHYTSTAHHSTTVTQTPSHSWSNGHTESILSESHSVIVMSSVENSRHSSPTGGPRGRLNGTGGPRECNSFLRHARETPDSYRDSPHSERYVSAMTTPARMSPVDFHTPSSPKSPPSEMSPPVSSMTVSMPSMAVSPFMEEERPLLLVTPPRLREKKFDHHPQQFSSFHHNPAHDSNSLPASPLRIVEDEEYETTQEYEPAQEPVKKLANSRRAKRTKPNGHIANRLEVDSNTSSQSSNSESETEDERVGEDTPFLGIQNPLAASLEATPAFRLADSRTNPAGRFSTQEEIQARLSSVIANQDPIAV
Experiment [7] concerns Neuregulin-1 EGF-like domain. Nature of the experiment: binders of neuregulin-1 EGF-like domain, primary screen, biochemical, small-molecule microarray, 635 nm fluorescence (AID 1081).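 Further: binding of the protein to compounds printed on small-molecule microarray slides.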 The settings on record: small-molecule microarray binding, higher = more signal.
Experiment [8] is described as follows: FRG1 promoter luciferase signal modulators, primary screen, FRG1 inhibition for FSHD, cell-based, C2C12 myotubes, firefly/Renilla luciferase, luminescence (AID 1084). The settings on record: higher = more signal, called active from +8 up or from −8 down.
The nature of experiment [9]: binders of probe aFST on microarray, primary screen, stem cell growth factor project, biochemical, small-molecule microarray, fluorescence 635/667 (AID 1086).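 Further: score merges 667 nm fluorescence with signal-to-noise of each printed compound spot.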 The conditions noted are these: higher = more signal.
The nature of experiment [10]: binders of probe aHhip on microarray, primary screen, stem cell growth factor project, biochemical, small-molecule microarray, fluorescence 635/667 (AID 1087).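 Further: score merges spot fluorescence at 667nm with spot signal to noise ratio.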 The settings on record: higher = more signal.
For experiment [11], the system named is PRMT1 (protein arginine N-methyltransferase 1). Nature of the experiment: PRMT1 binders on small-molecule microarrays, primary screen, biochemical, small-molecule microarray, 635 nm fluorescence (AID 1088).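 Further: binding of Prmt1 protein to compounds spotted on small-molecule microarray slides.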 The conditions noted are these: small-molecule microarray binding, higher = more signal.
Experiment [12] can be described thus: yeast growth modulation, basal conditions, primary screen, YJM789 clinical isolate, OD600, 24 h (AID 1089).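 Further: growth of clinical yeast isolate S. cerevisiae YJM 789 seeded 1000 cells per well; test concentration not given here.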 The conditions noted are these: S. cerevisiae YJM789 growth, higher = more signal, called active from +8 up or from −8 down.
Experiment [13] can be described thus: fission yeast growth modulation, primary screen, strain 972, OD600, 24 h, no modulator (AID 1090).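 Further: basal condition with compound alone and no growth modifier present; test concentration not given here.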 The settings on record: S. pombe 972 growth, higher = more signal, called active from +8 up or from −8 down.
Experiment [14] is described as follows: S. cerevisiae growth modulation with rapamycin, primary screen, strain BY4716, OD600, 96 h (AID 1091). Further: test concentration not given here. The settings on record: higher = more signal, called active from +8 up or from −8 down.
Experiment [15] addresses Torsin-1A-interacting protein 2 (Homo sapiens) (UniProt Q8NFQ8). Briefly: LULL1 binders on small-molecule microarray, primary screen, cell lysate, human LULL1 lysate, 635/667 nm fluorescence (AID 1092).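 Further: probe is lysate of COS7 cells overexpressing human LULL1; score merges per-feature 667 nm fluorescence with signal-to-noise.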 The conditions noted are these: hLULL1 lysate binding, 635 nm fluorescence, higher = more signal.
The nature of experiment [16]: E. coli growth modulation, two-sided OD650, primary screen, E. coli filamentation project, strain DRC41, 24 h (AID 1093).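 Further: MC1000 strain lacking acrAB efflux and sulA so SOS filamentation is blocked; test concentration not given here.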 The settings on record: OD650, 24 h, higher = more signal, called active from +8 up or from −8 down.
Experiment [17] in a line: small-molecule microarray binders of probe aLefty2, primary screen, biochemical, biotinylated probe, 635/667 nm fluorescence (AID 1094).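 Further: score merges spot fluorescence near 667 nm with spot signal-to-noise ratio.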 The conditions noted are these: higher = more signal.
Experiment [18] deals with Noggin (protein binding on small-molecule microarray). Briefly: Noggin binders on small-molecule microarray, primary screen, biochemical, 635/667 nm fluorescence (AID 1095).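 Further: score merges 667 nm feature fluorescence with signal to noise over triplicate slides.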 The conditions noted are these: 635 nm fluorescence, higher = more signal.
Experiment [19] addresses Neurogenic locus notch homolog protein 3 (Homo sapiens) (UniProt Q9UM47). Briefly: NOTCH3 binders on small-molecule microarray, primary screen, biochemical, 635/667 nm fluorescence (AID 1096). The settings on record: NOTCH3 binding, 635 nm fluorescence, higher = more signal.
Experiment [20] in a line: small-molecule microarray binders of probe aEGFR, primary screen, biochemical, biotinylated probe, 635/667 nm fluorescence (AID 1097).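 Further: probe is a biotinylated anti-EGFR antibody binding compounds printed on slides; score combines fluorescence near 667 nm and signal to noise of each spot.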 The settings on record: higher = more signal.

The source made the active and inactive calls.

Chain of Torsin-1A-interacting protein 2 (Homo sapiens) (Q8NFQ8 whole entry, looked up): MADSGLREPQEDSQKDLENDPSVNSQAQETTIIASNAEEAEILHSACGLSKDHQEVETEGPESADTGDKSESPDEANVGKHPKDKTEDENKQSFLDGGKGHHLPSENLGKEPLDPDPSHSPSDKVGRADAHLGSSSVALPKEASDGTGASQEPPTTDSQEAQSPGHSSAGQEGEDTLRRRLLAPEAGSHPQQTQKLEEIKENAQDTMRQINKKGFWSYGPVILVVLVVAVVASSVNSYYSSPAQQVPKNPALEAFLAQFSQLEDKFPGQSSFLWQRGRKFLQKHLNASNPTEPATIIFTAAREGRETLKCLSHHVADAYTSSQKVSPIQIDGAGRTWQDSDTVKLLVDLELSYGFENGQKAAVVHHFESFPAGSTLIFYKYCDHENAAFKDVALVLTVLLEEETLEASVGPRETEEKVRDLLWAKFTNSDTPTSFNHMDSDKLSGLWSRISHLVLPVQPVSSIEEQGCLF

As for `C=C(C(=O)CC[C@@H](OC(C)=O)c1ccccc1OCCO)C(C)C`, the composite z-score in experiment [1] is -0.354; in experiment [2], -0.363; in [3], -0.133; in experiment [4], 0.664; in [5], -0.553; in [6] it was -0.267. Moreover, the composite z-score was -0.29 in [7]; -0.575 in experiment [9]; -0.0994 in [10]; 0.526 in experiment [11]; -0.0719 in experiment [15]; -0.2 in experiment [17]. The composite z-score in experiment [18] is -0.0776; in experiment [19], 0.232; in experiment [20], -0.249. Moreover, the z-score in [8] was -2.13 (inactive); in experiment [12], -6.28 (inactive); in [13], -20.5 (active); in [14], -2.44 (inactive); in experiment [16], 1.27 (inactive).
Consider `CN1C=C(C(=O)OCCS(C)(=O)=O)C(C(=O)OCCS(C)(=O)=O)=CC(CCCO)=CC1c1cccs1` (stereo not given), for which the composite z-score in experiment [1] was -0.329; in experiment [2], 0.58; in experiment [3] it was -0.197; in [4] it was 0.239; in experiment [5], 0.907; in [6] it was -0.362. For the same compound, the composite z-score in experiment [7] was found to be 0.269; in experiment [9], 0.137; in [10] it was 0.0664; in experiment [11] it was 1.13; in experiment [15] it was 0.454; in experiment [17], 0.022. Also, the composite z-score in [18] was 0.774; in experiment [19] it was 0.774; in [20] it was -0.0659. Further, the z-score in experiment [8] is -0.234 (inactive); in experiment [12] it was -0.444 (inactive); in experiment [13], -1.22 (inactive); in experiment [14], -2.42 (inactive); in experiment [16] it was 0.261 (inactive).
For `CC(C)N1CC=CC23O[C@@H]4/C=C\CCCOC(=O)C4[C@H]2C(=O)N(CCCO)[C@@H]3C1=O` (stereo not given in full), the composite z-score in [1] is 0.495; in [2], 2.3; in [3] it was -0.01; in [4] it was 0.215; in experiment [5], -0.615; in [6], 0.0034. The composite z-score in experiment [7] was 1.14; in experiment [9] it was -0.623; in experiment [10], -0.374; in experiment [11] it was -0.78; in [15] it was 2.15; in experiment [17] it was -0.221. In addition, the composite z-score was -1.17 in experiment [18], 0.0751 in experiment [19] and -0.285 in [20]. Further, the z-score in experiment [8] was 1 (inactive); in [12] it was 0.759 (inactive); in experiment [13] it was -0.76 (inactive); in [14] it was 0.752 (inactive); in experiment [16], 1.77 (inactive).
`O=C1N(CCS(=O)(=O)c2ccccc2)Cc2ccccc2[C@@H]2OC(c3ccc(OCCCO)cc3)=N[C@]12Cc1ccccc1`: the composite z-score in experiment [1] amounted to 1.02; in experiment [2] it was 0.397; in [3], 0.196; in [4], 0.849; in [5], 1.5; in experiment [6], 1.84. Also, the composite z-score in experiment [7] was 1.39; in experiment [9], 0.843; in [10] it was -0.338; in experiment [11] it was 1.53; in experiment [15], 3.4; in experiment [17] it was 0.657. Further, the composite z-score in [18] worked out at 1.1; in experiment [19] it was 1.01; in experiment [20] it was 0.442. Also, the z-score is -2.88 (inactive) in experiment [8]; 2.44 (inactive) in [12]; 1.46 (inactive) in [13]; 9.7 (active) in experiment [14]; 0.552 (inactive) in experiment [16].
As to `CCN(CC)c1ccc(N2CC=CC34O[C@@H]5C=CCOC(=O)[C@@H]5[C@H]3C(=O)N(C(C)CO)[C@@H]4C2=O)cc1` (stereo not given in full), the composite z-score in experiment [1] is 0.652; in experiment [2], -0.893; in [3] it was -0.171; in experiment [4], -0.784; in experiment [5] it was -1.58; in experiment [6], 0.392. The composite z-score in [7] was 0.344; in experiment [9] it was -0.278; in experiment [10], -0.0296; in experiment [11], -1.48; in [15], -0.151; in [17], -0.0592. In addition, the results for the composite z-score in experiment [18], in experiment [19] and in experiment [20] were -1.39, -0.894 and -0.252, respectively. Further, the z-score in [8] was 0.403 (inactive); in experiment [12], -0.185 (inactive); in experiment [13] it was -1.4 (inactive); in experiment [14], -0.8 (inactive); in experiment [16], 1.7 (inactive).

Source of the values: PubChem BioAssay.
